# GPR32 ag = agonists of human resolvin D1 receptor DRV1 (GPR32) | O75388 | CHO-K1 GPR32 beta-arrestin PathHunter luminescence, 90 min; zero percent set by DMSO-only wells | activation, % at 76.9 µM | hit rate 2.5% among 48,000;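 active = activation of at least 60% and not above a set upper limit, about 1 call in 100 departs from these limits; inconclusive = activation of 40% to 60%, or above that upper limit; inactive = activation under 40%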; also: 0% is about no effect
#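 Step 1: seed CHO-K1 GPR32 beta-arrestin cells, 2,500/well, overnight at 37 °C. Step 2: add compounds, 90 min at 37 °C. Step 3: detection reagent, 1 h ambient, then luminescence.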
# TSG101-PTAP inh = blocks PTAP binding to human TSG101, validation; Q99816; Fluorescence polarization, FITC-PTAP peptide/Tsg101, 20 min; Potency, µM (top dose mostly 115 µM), usual class: inhibitors; 44,000 tested, under 10 active; also: potency is read from the fitted curve at half-maximal effect; 0% is about no effect
# Target sequence (Q99816 whole entry, looked up): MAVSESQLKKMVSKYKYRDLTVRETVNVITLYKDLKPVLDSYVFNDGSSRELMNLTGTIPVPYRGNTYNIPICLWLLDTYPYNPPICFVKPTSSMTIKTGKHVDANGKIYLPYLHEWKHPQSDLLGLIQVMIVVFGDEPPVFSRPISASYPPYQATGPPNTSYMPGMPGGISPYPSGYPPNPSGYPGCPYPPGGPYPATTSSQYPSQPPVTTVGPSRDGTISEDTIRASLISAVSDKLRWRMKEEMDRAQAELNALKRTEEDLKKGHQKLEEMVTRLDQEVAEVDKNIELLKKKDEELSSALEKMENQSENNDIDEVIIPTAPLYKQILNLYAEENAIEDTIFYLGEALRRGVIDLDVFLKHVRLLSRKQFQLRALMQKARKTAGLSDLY
#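 Read-out is FITC fluorescence polarization. Compounds were added to Tsg101 binding domain (10 uM final), then FITC-PTAP peptide (50 nM final), 20 min at r.t. Total S+P intensity flags fluorescent compounds.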
# OvCa metastasis = ovarian cancer metastasis inhibition, 3D TME model; hit rate 0.1% among 46,000; Potency, µM (top dose mostly 45.8 µM), without a hit: at the top dose activity change, negative = inhibition, actives largely listed as inhibitors; SKOV3ip1-GFP adhesion/invasion on 3D omental model, fluorescence; AID 1963576;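 also: potency is read from the fitted curve at half-maximal effect; plate controls were DMSO wells for no effect and tomatine positive control wells for full effect; nearly all actives have a fitted effect of over 65% in size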
#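 Primary human omental fibroblast/mesothelial 3D culture pre-formed 48 h. SKOV3ip1-GFP cells added with compounds (0.36-46 umol/L), incubated 2 h RT/16 h 37 C, fixed; GFP cells quantified at 488/509 nm.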
# B2AR arrestin ag = agonists recruiting beta-arrestin to human beta2-adrenergic receptor | P07550 | HTLA Tango cells, beta-arrestin recruitment, luciferase luminescence, 18 h | Potency, µM (top dose mostly 46.1 µM), most hits filed as activators | 44,000 tested, under 10 active;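 also: potency is read from the fitted curve at half-maximal effect; 0% = DMSO and full agonism = EC100 isoproterenol or metaproterenol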
#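 Tango cell line, 1% FBS DMEM; cpd titration up to 46 microM; 18 hr, 37 degrees C, 5% CO2. Luciferin/ATP substrate mix added, 15 min RT, luminescence. %Activity, CRC fitting, curve-class categorization.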
# GALK inh = inhibitors of human galactokinase (GALK) | 44,000 tested, under 10 active | Potency, µM (series often up to 57.5 µM), for the others: at the highest dose activity, negative = inhibition, most hits filed as inhibitors | P51570 | recombinant GALK, Kinase-Glo ATP luminescence, 1 h;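 also: plate controls were full GALK reaction for no effect and reaction lacking GALK for full effect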
#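 Reactions with and without enzyme served as controls. GALK at 5 nM phosphorylates 100 uM galactose using 35 uM ATP (HEPES pH 8.0, Mg2+) for 1 h at RT, with luminescence read 10 min after adding Kinase-Glo Plus.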
# NTMT1 inh = blocks human N-terminal methyltransferase 1 activity. NTMT1 MTase-Glo SAH luminescence, purified enzyme. Q9BV86. hit rate 2.5% among 59,000. Potency, µM (top dose mostly 114 µM), for inactives: at the highest dose activity change, negative = inhibition, actives largely listed as inhibitors;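 also: potency is read from the fitted curve at half-maximal effect; plate controls were DMSO vehicle for no effect and no enzyme for full effect; nearly all actives have a fitted effect of over 65% in size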
# Target sequence (Q9BV86 whole entry, looked up): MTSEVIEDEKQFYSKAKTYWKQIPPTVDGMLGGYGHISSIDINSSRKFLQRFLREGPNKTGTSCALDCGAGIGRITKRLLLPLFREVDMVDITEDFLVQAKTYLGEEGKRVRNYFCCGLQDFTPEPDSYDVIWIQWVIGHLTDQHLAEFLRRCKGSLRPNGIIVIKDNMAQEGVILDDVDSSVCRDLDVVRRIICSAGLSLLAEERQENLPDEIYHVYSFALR
# An asterisk follows results filed as active; i = inactive; ? = inconclusive; nt = no result given; ! = not active in a repeat; [ ] = remark or other dose. A selection: hits, their analogues and other compounds. The true share with any hit is near 3.8%. Unless noted, calls follow the shape of the dose curve; as a rule, active = well fitted curve in the direction sought with a large enough effect; inconclusive = small, poorly fitted or top-dose-only effect, or another doubt; inactive = no such curve, though single readings can be large; an effect the other way counts as inactive or inconclusive.
SMILES,GPR32 ag,TSG101-PTAP inh,OvCa metastasis,B2AR arrestin ag,GALK inh,NTMT1 inh
CC(=O)c1ccc(NC(=O)C2CCC(CNS(=O)(=O)c3cccs3)CC2)cc1 (stereo unspecified),108*,i,0%,i,-7%,17%
Cc1ccc(NC(=O)CSc2ncc(S(=O)(=O)c3ccc(C(C)C)cc3)c(=O)[nH]2)cc1C,?,i,-4%,i,?,-27%
Cc1cccc(NC(=O)NC2COc3ccccc3C2)c1C (stereo unspecified),-5,i,5%,i,-2%,20%
COc1cccc(C(=O)c2c(N)c(-c3nc(-c4ccccc4)cs3)c3ccccn23)c1,-9,i,-9%,i,8%,6%
O=S(=O)(Nc1cccc2ccncc12)c1ccc(NCc2cccc(Cl)c2O)cc1,nt,nt,nt,nt,nt,8%[57.5 µM]
Cc1c(-c2cccc(NC(=O)c3ccc(F)c(F)c3)c2)nc2ncccn12,64*,i,-4%,i,1%,-1%
Cc1c[nH]c2nc(Nc3ccc(N4CCN(C)CC4)c(F)c3)nc(-c3cccc(CC#N)c3)c12,nt,nt,nt,nt,nt,25µM*
CCOc1ccc2nc(C)cc(Nc3ccccc3OCC)c2c1,90*,i,4%,i,2%,-7%
Cc1ccc(Nc2nc(-c3ccncc3)nc3ccccc23)cc1F,nt,nt,nt,nt,nt,-5%
Cc1cc(N2CCN(C)CC2)nc2ccc(NC(=O)Nc3cccc(Cl)c3)cc12,93*,i,-10%,i,2%,?
COc1ccc(CNC(=O)Cc2csc3nc(-c4ccc(C)cc4)cn23)cc1,-16,i,3%,i,3%,2%
COc1ccc2[nH]cc(CCNC(=O)Nc3cccc(F)c3)c2c1,93*,i,3%,i,-1%,-1%
COc1ccc(CCNC(=O)CSc2cn(CCNC(=O)c3cccc(C(F)(F)F)c3)c3ccccc23)cc1OC,104*,i,6%,i,9%,-8%
CCOC(=O)c1cc(-c2ccc(OC)cc2)n(CCC(=O)NCc2ccc(OC)cc2)c1C,-24,i,i,i,1%,2%
Cc1[nH]c(C=C2C(=O)Nc3ccc(S(=O)(=O)N(C)c4cccc(Cl)c4)cc32)c(C)c1C(=O)N1CCN(C)CC1,nt,nt,13%,nt,nt,4%[57.5 µM]
Cc1ccc(Cn2c(C)c(CNC(C)c3ccccc3)c(C(=O)O)c2C)cc1 (stereo unspecified),0,i,10%,i,0%,-13%
CN[C@@H](C)C(=O)N[C@H]1CCCC[C@H]2CC[C@@H](C(=O)N[C@@H](c3ccccc3)c3cn(CCCCc4ccc(CCCCn5cc([C@@H](NC(=O)[C@@H]6CC[C@@H]7CCCC[C@H](NC(=O)[C@H](C)NC)C(=O)N76)c6ccccc6)nn5)cc4)nn3)N2C1=O,nt,nt,14%,nt,nt,28µM*!
CC1CCCN(C(=O)c2cc3c(Cl)nc4ccccc4c3s2)C1 (stereo unspecified),108*,i,-1%,i,-1%,?
CCn1c(=NC(=O)c2ccc(S(=O)(=O)N3CCCCC3)cc2)sc2cccc(OC)c21,20,i,-22%,i,7%,6%
C=Cc1c(C)c2cc3[nH]c(cc4nc(cc5nc(cc1[nH]2)C(C)=C5CCC(=O)O)C(CCC(=O)O)=C4C)c(C)c3C=C,-10,nt,nt,nt,nt,25µM*
CCOC(=O)c1[nH]c2c(c1C)C(=S)CC(c1ccco1)C2 (stereo unspecified),nt,nt,nt,nt,nt,40µM*
CCOC(=O)c1cccc(NC(=O)c2cc3cc4cc(OC)ccc4nc3s2)c1,101*,i,17%,i,-8%,-9%
CCC(CC)C(=O)Nc1ccccc1SCc1cc(=O)c2cccc(C)c2[nH]1,13,i,2%,i,1%,0%
CCn1ccc2c(OCC(=O)NCc3ccc(F)cc3)cccc2c1=O,23,i,11%,i,-9%,-1%
O=C(Nc1ccccc1F)c1ccc2c(Cl)c3c(nc2c1)CCC3,22,i,-16%,i,3%,25µM*
SMILES,GPR32 ag,TSG101-PTAP inh,OvCa metastasis,B2AR arrestin ag,GALK inh,NTMT1 inh
O=C(NCc1cccc(Cl)c1)C1CCN(c2nn3cc(-c4ccc(F)cc4)nc3s2)CC1,62*,i,0%,i,2%,4%
COc1ccc(Nc2c(-c3cccc(O)c3)nc3cnccn23)cc1,-20,i,-8%,i,0%,-13%
O=[S+]([O-])(c1ccc2c(c1)OCCO2)N1CCN([S+](=O)([O-])c2c(F)cc(F)cc2Br)CC1,nt,nt,nt,nt,nt,14%
COc1ccc(NC(=O)C2CCN(c3ccc(Sc4ccc(C)cc4)nn3)CC2)cc1,64*,i,-7%,i,-1%,1%
Cc1ccc(C)c(CN2C(=O)C(O)(c3c(C)[nH]c4ccccc34)c3ccccc32)c1 (stereo unspecified),-11,i,i,i,-1%,2%
COc1cc(C(CC(=O)Nc2ncccc2C)N2Cc3ccccc3C2=O)cc(OC)c1OC (stereo unspecified),1,i,-7%,i,-3%,-27%
Cc1ccc(C)c(NC(=O)c2ccc(=O)n(Cc3ccc(F)cc3)c2)c1,25,i,i,i,3%,18%
Cc1ccc(N2CC(NC(=O)CCCc3ccccc3)CC2=O)cc1 (stereo unspecified),-2,i,-5%,i,-1%,1%
COc1ccccc1CNC(=O)c1cccc(N2CCCS2(=O)=O)c1,21,i,-7%,i,4%,-1%
CC(=O)c1cc(-c2ccccc2)n(CC(=O)NCc2ccccc2C)c1C,80*,i,-6%,i,2%,nt
CCCc1nc(C)c2c(=O)[nH]c(-c3cc(S(=O)(=O)N4CCN(CC)CC4)ccc3OCC)nn12,12,nt,?,nt,nt,14µM*!
Cn1cc(-c2c[nH]c3ncnc(N4CCOCC4)c23)cn1,nt,nt,nt,nt,nt,-12%
Cc1ccc(Cn2c(C)c(CNCc3ccc(OC(C)C)cc3)c(C(=O)O)c2C)cc1,86*,i,8%,i,1%,?
Cc1cccc(OCC(=O)Nc2ccc3nc(Nc4cccc(C(F)(F)F)c4)cc(C)c3c2)c1,76*,i,-4%,i,1%,10%
CN(C)CCCN1c2ccccc2Sc2ccc(C(F)(F)F)cc21,-15,nt,nt,nt,nt,?
Cc1ccc(Cl)c(Nc2ccccc2C(=O)O)c1Cl,103*!,nt,nt,nt,nt,44%[57.5 µM]
CCOc1ccc(CNC(=O)CSc2cc(=O)n(CC)c3ccccc23)cc1,47,i,-35%,i,0%,4%
O=c1c(Nc2ccc(Br)c(Br)c2)c(Nc2nnc(-c3ccncc3)s2)c1=O,nt,nt,nt,nt,nt,79µM*
Nc1cc(-c2ccncc2)c[nH]c1=O,37,nt,nt,nt,nt,?
Cc1cccc(OCC(=O)Nc2ccc3oc(-c4ccccc4F)nc3c2)c1,121*,i,-6%,i,-1%,17%
O=C(c1ccc(F)cc1)N1c2ncnn2C2(CCCCC2)[C@@H]2CCCC[C@@H]21,-5,i,-13%,i,0%,-4%
